Assay results from PubChem BioAssay (NCI).
The panel holds about 79,000 compounds, 15% with a hit somewhere; the sample as a whole holds those more often. Values without a mark were called inactive. Calls of active or inactive are those of the source. Rule as the data show it: active = growth inhibition above about 70%; inactive = the rest. *1 amine or outer side, *2 acyl side, *3 side chain or, on linkers, in order; H or OH if unused. Where a SMILES comes first, the peptide text is derived from it. [ ]: non-standard residue; d: D form. X2 = CC[C@H](C)[C@H](OC(=O)[C@@H](C)[C@@H](CC)N[*:1])C(=O)[*:2]; X3 = C[C@H](N[*:1])C(=O)C(C)(C)C(=O)[*:2]; NMeY = CN[C@@H](Cc1ccc(O)cc1)C(=O)O; NMeL = CN[C@@H](CC(C)C)C(=O)O; NMeV = CN[C@H](C(=O)O)C(C)C

Legend:
[1] = NCI Yeast Anticancer Drug Screen. Data for the rad50 strain (AID 155);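 also: 0% = growth of vehicle-only cultures of the same strain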; conditions: S. cerevisiae rad50 strain growth inhibition, hits give high values
In short: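 Growth of the mutant yeast was measured after compound exposure and referenced to vehicle-treated cultures.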

[2] = NCI Yeast Anticancer Drug Screen. Data for the mec2-1 strain (AID 157); conditions: S. cerevisiae mec2-1 strain, hits give high values
In short: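 Cells of the genetically defined mec2-1 yeast strain are incubated with test compound. Inhibition of growth is calculated against vehicle-treated controls.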

[3] = NCI Yeast Anticancer Drug Screen. Data for the sgs1 mgt1 strain (AID 161);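 also: 0% = growth of cultures given vehicle only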; conditions: S. cerevisiae sgs1 mgt1 strain, hits give high values
In short: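 Inhibition of yeast growth, normalised to vehicle-treated controls, is reported for a strain bearing genetic alterations in DNA damage repair.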

[4] = NCI Yeast Anticancer Drug Screen. Data for the cln2 rad14 strain (AID 165);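 also: 0% = growth equal to vehicle treated cultures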; conditions: S. cerevisiae cln2 rad14 strain, hits give high values
In short: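 The screen exposed genetically defined yeast (cln2 rad14) to test compounds and scored growth inhibition relative to vehicle-treated controls.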

[5] = NCI Yeast Anticancer Drug Screen. Data for the bub3 strain (AID 167); conditions: S. cerevisiae bub3 mutant strain, hits give high values
In short: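 Whole-cell yeast assay. The mutant strain was incubated with compounds, and growth inhibition was determined by comparison with vehicle-treated cells.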

[6] = NCI Yeast Anticancer Drug Screen. Data for the mlh1 rad18 strain (AID 175); conditions: S. cerevisiae mlh1 rad18 strain growth inhibition, hits give high values
In short: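 Compound-treated yeast growth, normalised to vehicle controls. Strain bears defined DNA repair mutations.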

[7] = at 5.0 µM (retest, dose inferred, filed as 0.5)
[8] = at 50.0 µM (retest, dose inferred, filed as 5.0)

| SMILES | growth inhibition [1, 7] | growth inhibition [1, 8] | growth inhibition ([1]; at 50.0 µM) | growth inhibition [2, 7] | growth inhibition [2, 8] | growth inhibition ([2]; at 50.0 µM) | growth inhibition [3, 7] | growth inhibition [3, 8] | growth inhibition ([3]; at 50.0 µM) | growth inhibition [4, 7] | growth inhibition [4, 8] | growth inhibition ([4]; at 50.0 µM) | growth inhibition [5, 7] | growth inhibition [5, 8] | growth inhibition ([5]; at 50.0 µM) | growth inhibition [6, 7] | growth inhibition [6, 8] | growth inhibition ([6]; at 50.0 µM) |
| --- | --- | --- | --- | --- | --- | --- | --- | --- | --- | --- | --- | --- | --- | --- | --- | --- | --- | --- |
| C[C@]12CC/C(=N\OC(=O)Nc3ccccc3)C=C1CC[C@@H]1C2CC[C@@]2(C)C1CC[C@@H]2OC(=O)Nc1ccccc1 (some centres undefined) | -7% | 71% (active) | 47.2% | -2% | 71% (active) | 95% (active) | 1% | 86% (active) | 4% | -5% | 47% | 31.9% | -8% | 65% | 93.1% (active) | -4% | 87% (active) | 89% (active) |
| CC(C)=[CH][Sb]([Br])([CH]=C(C)C)([CH]=C(C)C)[CH]=C(C)C | -1% | 11% | 50.8% | -4% | 17% | 33.7% | -4% | 14% | 18.9% | -8% | 3% | -17.4% | 11% | 13% | 30.7% | -7% | 12% | 24.4% |
| CC(C)(C)OC(=O)NC(CSC(c1ccccc1)(c1ccccc1)c1cccs1)C(=O)O (centres undefined) | 7% | 97% (active) | 95.7% (active) | 17% | 99% (active) | 69.2% | 7% | 99% (active) | 96.5% (active) | 23% | 99% (active) | 78.8% (active) | 9% | 99% (active) | 14.2% | 12% | 99% (active) | 83.2% (active) |
| C[C@]12CC[C@H]3[C@@H](CCC4=CC(=O)CC[C@@H]43)[C@@H]1CC[C@@H]2OC1(O)C(=O)c2ccccc2C1=O | -7% | 47% | 65.2% | -6% | 21% | 27.4% | -2% | 59% | 74.8% (active) | -16% | 22% | 20.5% | -8% | 44% | 69.9% | 11% | 44% | 61.7% |
| CC[C@H](C)[C@@H]1OC(=O)[C@@H](C)[C@@H](CC)NC(=O)[C@H](C)NC(=O)C(C)(C)C(=O)[C@H](C)NC(=O)[C@H](Cc2ccc(OC)cc2)N(C)C(=O)[C@H](C(C)C)N(C)C(=O)CNC(=O)[C@H](CC(C)C)N(C)C(=O)CNC1=O (cyclo(A[X2]G[NMeL]G[NMeV][NMeY](Me)[X3])) | 99% (active) | 99% (active) | 92% (active) | 99% (active) | 99% (active) | 94% (active) | 99% (active) | 99% (active) | 93% (active) | 98% (active) | 98% (active) | 91% (active) | 99% (active) | 98% (active) | 92.7% (active) | 96% (active) | 97% (active) | 90.2% (active) |
| C/C1=C\[C@@H](O)C(=O)/C=C/C=C\c2csc(n2)[C@@H](C)NC(=O)C[C@@]2(CC1)S(=O)SC(=O)[C@]2(C)O (some centres undefined) | 92% (active) | 98% (active) | 91.6% (active) | 98% (active) | 99% (active) | 92.5% (active) | 90% (active) | 98% (active) | 92.2% (active) | 97% (active) | 98% (active) | 89.2% (active) | 94% (active) | 98% (active) | 90.3% (active) | 96% (active) | 98% (active) | 85% (active) |
| C[n+]1ccccc1-c1nc(-c2cccc[n+]2C)nc(-c2cccc[n+]2C)n1 | 37% | 75% (active) | 56.6% | 46% | 57% | 49.6% | 23% | 69% | 79.6% (active) | 14% | 51% | 21.9% | 19% | 73% (active) | 44.9% | 37% | 82% (active) | 84.2% (active) |
| N#Cc1ccc(N=Cc2c([O-])ccc3ccccc23)cc1.[C-]#[O+].[C-]#[O+].[Ir] | 8% | 8% | 82.6% (active) | 1% | 1% | 59.5% | 2% | 2% | 61.8% | 0% | 0% | 50.2% | 1% | 1% | 74.7% (active) | 13% | 13% | 75.8% (active) |
| O=C(CCCC(=O)NNC(=O)Nc1cccc(S(=O)(=O)F)c1)NNC(=O)Nc1cccc(S(=O)(=O)F)c1 | 1% | 3% | 73.2% (active) | 11% | 20% | 72.3% (active) | 3% | -19% | 80% (active) | -8% | -8% | 52.7% | -6% | -1% | 84.3% (active) | 9% | 33% | 72.8% (active) |
| O=C(N/N=C/c1cc(Cl)cc(Cl)c1[O-])c1ccccc1O.O=C(N/N=C/c1cc(Cl)cc(Cl)c1[O-])c1ccccc1O.[Mn+2] | 57% | 90% (active) | 66.8% | 88% (active) | 87% (active) | 91.3% (active) | 68% | 88% (active) | 47.1% | 77% (active) | 72% (active) | 85% (active) | 89% (active) | 80% (active) | 90.8% (active) | 56% | 87% (active) | 68.2% |
| CN(C)c1ccc(N=Cc2c([O-])ccc3ccccc23)cc1.[C-]#[O+].[C-]#[O+].[Ir] | 1% | 1% | 83.4% (active) | 15% | 15% | 60.4% | -17% | -17% | 78.3% (active) | 3% | 3% | 77.1% (active) | 2% | 2% | 82.5% (active) | 9% | 9% | 71.1% (active) |
| CC(=O)Oc1cccc2c1CC(C[Se]c1ccccc1)C(=O)O2 (centres undefined) | 11% | 40% | 69.9% | 8% | 35% | 35.5% | 11% | 57% | 70.2% (active) | 3% | 23% | 25.4% | -7% | 38% | 35% | 11% | 66% | 74.2% (active) |
| [C-]#[O+].[C-]#[O+].[C-]#[O+].[Cl-].[Ru+2].c1ccc([PH+](CC[PH+](c2ccccc2)c2ccccc2)CC[PH+](c2ccccc2)c2ccccc2)cc1 | 50% | 98% (active) | 91% (active) | 45% | 99% (active) | 92.8% (active) | 55% | 99% (active) | 93.1% (active) | 36% | 97% (active) | 92.2% (active) | 50% | 98% (active) | 92.4% (active) | 56% | 97% (active) | 91.1% (active) |
| CCCCCCCCCCCCCCCCCC(=O)[O][Hg][c]1ccccc1 | 33% | 96% (active) | 90.7% (active) | 43% | 98% (active) | 91.5% (active) | 100% (active) | 99% (active) | 94% (active) | 99% (active) | 100% (active) | 92.3% (active) | 99% (active) | 100% (active) | 90% (active) | 34% | 100% (active) | 90.2% (active) |
| Cc1ccccc1C[As](C)(=O)O | -157% | -140% | 9.95% | -50% | -47% | 2.45% | -64% | -58% | 0.1% | -62% | -58% | 14.8% | -76% | -76% | 0.25% | -147% | -104% | 0.35% |
| O=C(O)C1C2c3cccc4cccc(c34)C12 (centres undefined) | -139% | 88% (active) | 44.8% | -50% | 72% (active) | 87.6% (active) | -56% | 74% (active) | 40.4% | -41% | 78% (active) | 85.3% (active) | -59% | 86% (active) | 93.2% (active) | -112% | 81% (active) | 83.8% (active) |
| CCCCCCCC[N+](CCCC)(CCCC)CCCC (tested in a mixture with another compound) | 99% (active) | 99% (active) | 99.5% (active) | 99% (active) | 100% (active) | 99.7% (active) | 100% (active) | 100% (active) | 99.5% (active) | 97% (active) | 99% (active) | 99.5% (active) | 100% (active) | 99% (active) | 99.7% (active) | 99% (active) | 99% (active) | 99.3% (active) |
| CCCCN1C(=O)C2C(C1=O)C1(Cl)C(Cl)=C(Cl)C2(Cl)C1(Cl)Cl (centres undefined) | 17% | 98% (active) | 95.3% (active) | 17% | 99% (active) | 96% (active) | 11% | 98% (active) | 98.9% (active) | 13% | 98% (active) | 99% (active) | 3% | 98% (active) | 76.5% (active) | 21% | 98% (active) | 76.7% (active) |
